Hits are enriched below; roughly 2.4% of the tested compounds scored in any of these assays.
FEN1 inhibitor: human FEN1 inhibition | Recombinant FEN1 flap cleavage, fluorescence, 15 min | 390,000 tested, 0.35% active | AID 588795 | Potency, µM (series often up to 114 µM), actives largely listed as inhibitors; also: nearly all actives have a fitted effect of over 65% in size
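Concentration–response screening of FEN1 (10 nM): 15 min compound preincubation at room temperature, reaction started with 50 nM substrate and read at 0 and 15 min. Corrected, normalized data were fitted by a four-parameter Hill equation.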
Pol kappa inh: inhibitors of human DNA polymerase kappa. purified Pol kappa, fluorescent DNA synthesis assay, 10 min. Potency, µM (doses to about 107 µM), usual class: inhibitors. 400,000 tested, 0.53% active
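10 nM Pol kappa was preincubated with compounds for 15 min at room temperature. Reaction started with 50 nM (final) substrate. Fluorescence read kinetically at 0 and 10 min.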
POLI inh: blocks human DNA polymerase iota activity; Potency, µM (highest dose often 115 µM), hits mostly inhibitors; 390,000 tested, 1% active; Pol iota fluorescent replication assay, 10 min; AID 588590
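Pol iota at 10 nM preincubated 15 min with compounds at room temperature; reaction started with fluorescent substrate, 50 nM final. Fluorescence read kinetically at 0 and 10 min; buffer-only wells as negative control.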
POLB inh: inhibitors of human DNA polymerase beta. AID 485314. 340,000 tested, 1.3% active. Potency, µM (highest dose often 114 µM), most hits filed as inhibitors. P06746. Pol beta primer extension/strand displacement, fluorescence kinetic
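Enzyme-only controls used 10 nM Pol beta; buffer lacking enzyme served as negative control. Compound preincubated 15 min, then 50 nM substrate added; 0 and 10 min reads at room temperature.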
PGK inhibitor: blocks T. brucei phosphoglycerate kinase; P07378; AID 602233; Potency, µM (series often up to 57.5 µM), usual class: inhibitors; PGK/GAPDH coupled, Kinase-Glo luminescence, 60 min; 380,000 tested, 0.043% active; also: nearly all actives have a fitted effect of over 60% in size
Target sequence (P07378 whole entry, looked up): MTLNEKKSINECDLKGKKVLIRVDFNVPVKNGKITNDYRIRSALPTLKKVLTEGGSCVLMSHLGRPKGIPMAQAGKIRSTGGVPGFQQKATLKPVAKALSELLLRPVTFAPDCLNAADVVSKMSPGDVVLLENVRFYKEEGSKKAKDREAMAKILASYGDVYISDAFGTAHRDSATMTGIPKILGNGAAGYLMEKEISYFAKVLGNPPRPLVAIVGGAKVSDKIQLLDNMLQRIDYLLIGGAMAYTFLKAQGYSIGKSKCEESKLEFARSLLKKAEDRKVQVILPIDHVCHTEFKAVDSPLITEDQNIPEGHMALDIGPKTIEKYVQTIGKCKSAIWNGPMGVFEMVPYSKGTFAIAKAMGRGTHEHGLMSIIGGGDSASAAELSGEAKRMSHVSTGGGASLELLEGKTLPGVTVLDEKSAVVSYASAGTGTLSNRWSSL
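Luminescent ATP detection (Kinase-Glo Plus) follows a 60-minute room-temperature incubation, with wells lacking PGK as controls. Buffer: 100 mM TEA (pH 7.6), 5 mM MgCl2, 0.01% Tween-20. Coupling enzyme GAPDH (100 nM final) supplies unstable 1,3-BPG in-well.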
POLH inh: blocks human DNA polymerase eta activity | recombinant Pol eta, fluorescent DNA replication assay | Q9Y253 | 390,000 tested, 1.2% active | Potency, µM (top dose mostly 114 µM), hits mostly inhibitors
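Pol eta at 10 nM preincubated with compounds 15 min at room temperature; reaction started with fluorescent substrate (50 nM final) and read kinetically at 0 and 10 min.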
Hits are given with their value; . = inactive; ? = inconclusive; / = no result shown; [ ] = remark or other dose. Calls follow the shape of the dose curve; as a rule, active = well fitted curve in the direction sought with a large enough effect; inconclusive = small, poorly fitted or top-dose-only effect, or another doubt; inactive = no such curve, though single readings can be large; an effect the other way counts as inactive or inconclusive.

SMILES | FEN1 inhibitor | Pol kappa inh | POLI inh | POLB inh | PGK inhibitor | POLH inh
O=C1c2ccccc2-c2onc3ccc(NCCCn4ccnc4)c1c23 | 16µM | 20µM | ? | 25µM | .[11.5 µM] | 79µM
CCN1C(=O)S/C(=C/c2c(OCc3ccc(C(=O)O)cc3)ccc3ccccc23)C1=O | . | . | . | 50µM | . | .
C=CCSc1nnc(NC(=O)C2CC(=O)N(Cc3ccc(C)cc3)C2)s1 (stereo unspecified) | . | . | ? | / | . | .
O=C(Nc1nccs1)c1cc(-c2ccccn2)nc2c(Cl)cccc12 | ? | . | 25µM | ? | . | ?
O=C(CSc1ccc(Br)c2cccc(Cl)c12)Nc1ccc(S(=O)(=O)Nc2nccs2)cc1 | . | ? | ? | 50.1µM | . | 44.7µM
COC(=O)C1=CO[C@@H](O[C@@H]2OC(CO)[C@@H](O)[C@@H](O)[C@@H]2O)C2C1CC[C@]2(C)O (stereo partly specified) | . | . | . | / | . | .
CC(=O)c1ccc(N2CCC(C)CC2)c(F)c1 | . | . | . | . | . | .
O=c1c(C(c2ccc(Br)cc2)c2c(O)nc3n(c2=O)CCCS3)c(O)nc2n1CCCS2 | . | ? | ? | ? | . | .
Cc1ccccc1NC(=O)C1Cc2ccccc2C(=O)O1 (stereo unspecified) | . | . | . | . | . | .
O=C(COc1ccc2ccccc2c1)NNC(=O)Nc1ccccc1F | . | . | 79µM | 35µM | . | ?
CCC(Sc1nc2ccccc2c2nc(CCn3cncc3C)nn12)C(=O)Nc1cccc(OC)c1 (stereo unspecified) | . | . | . | 50µM | . | .
Nc1ccc(C(=O)Nc2ccc3nc(-c4cccnc4)[nH]c3c2)cc1 | . | ? | . | 39.8µM | . | .
Cc1ccc(CCNC(=O)CCN2N=C(c3ccc(C)cc3)CCC2=O)cc1 | . | . | . | . | . | .
Clc1ccc(-c2ccc(-c3nn4c(-c5ccco5)nnc4s3)o2)cc1 | . | . | ? | / | . | 79µM
CCn1c(=O)c(-[n+]2ccccc2)c(O)c2ccccc21 | 35µM | . | ? | . | . | .
Cc1cccc(NC(=O)C2CCCN(S(=O)(=O)c3c(C)n[nH]c3C)C2)c1 (stereo unspecified) | . | . | . | . | . | .
COCc1cc(=O)[nH]c(Nc2nc(C)c3ccccc3n2)n1 | 50µM | . | . | . | . | .
Cc1ccc(-n2nc3c(N4CCC(C(=O)NCc5ccc(C)o5)CC4)nnc(C)c3c2C)cc1 | ? | . | ? | 0.398µM | . | .
CCOc1cc(CNc2ccc(O)cc2)cc(Br)c1OCc1ccccc1F | ? | . | . | . | . | .
O=C(CCl)N1N=C(c2cccs2)CC1c1ccco1 (stereo unspecified) | . | . | . | . | . | ?
COc1ccc(NC(=O)C2CC(c3c(F)cccc3Cl)=NO2)cc1OC (stereo unspecified) | . | . | . | . | . | 89.1µM
Cc1cc(C)nc(S/C=C/C(=O)c2ccccc2F)n1 | . | . | 4.5µM | . | . | .
Cc1ccc(C(=O)O)cc1NC(=O)c1nsc2ccccc12 | . | . | ? | 79µM | / | /
Cc1cccc(N=C2NC(=O)/C(=C\c3cccs3)S2)c1 | . | . | . | . | . | ?
COc1ccc(OC)c(NC(=O)COC(=O)CNC(=O)c2ccc(OC)c(OC)c2)c1 | . | . | . | . | . | .
SMILES | FEN1 inhibitor | Pol kappa inh | POLI inh | POLB inh | PGK inhibitor | POLH inh
Brc1ccc(-c2cn3c(n2)SCC3)cc1 | . | . | . | . | . | .
Cn1c(C(=O)NCc2cccc(F)c2)cc2cc(S(=O)(=O)N3CCCCC3)ccc21 | . | . | . | . | . | .
COc1ccc(S(=O)(=O)Nc2ccccc2C(=O)NCc2ccco2)cc1 | . | . | ? | . | . | .
Cc1cc(NC(=O)c2cc(-c3ccccn3)nc3c(Cl)cccc23)no1 | . | . | . | . | . | .
Cc1csc2nc(COC(=O)c3ccccc3NC(=O)COc3ccccc3F)cc(=O)n12 | . | . | . | 25µM | . | .
COc1cc(C)ccc1OCCOCCOc1cc(C)c(C)cc1Br | . | . | 100µM | . | . | .
COc1ccc(-c2nc(-c3ccc(NC(=O)c4ccncc4)cc3)no2)cc1OC | . | . | . | . | . | .
Cc1sc2ncnc(N3CCN(Cc4ccccc4)CC3)c2c1-c1ccccc1 | . | ? | 89.1µM | . | . | .
CCNc1nc(NCC)n2c(SCC(=O)Nc3ccccc3C(F)(F)F)nnc2n1 | . | ? | 79.4µM | / | . | ?
COCCNC(=O)c1nn(-c2ccc(C)cc2)c(=O)n(C)c1=O | . | . | . | . | . | .
O=C(N/N=C/c1ccc([N+](=O)[O-])o1)c1cc(-c2ccc(-c3ccccc3)cc2)nc2ccccc12 | . | . | ? | 20µM | . | .
CN(C)c1cccc(-c2nnc(SCC(=O)NCc3ccco3)n2C)c1 | . | . | . | / | / | /
Cc1nnc(N/N=C/c2ccc(Br)cc2)n1N | . | . | ? | . | . | .
Cc1cc(C)c(S(=O)(=O)N2CCN(CCN3C(=O)c4cccc5cccc(c45)C3=O)CC2)cc1[N+](=O)[O-] | / | / | / | . | / | /
Cc1cc(N/N=C/c2ccccc2O)c2ccccc2n1 | ? | . | . | ? | . | .
NC(=O)c1ccsc1NC(=O)COC(=O)c1ccc([N+](=O)[O-])o1 | . | . | . | / | . | .
Cc1ccccc1N1CC(C(=O)Nc2nnc(SCc3ccccn3)s2)CC1=O (stereo unspecified) | . | . | ? | 79µM | . | 50µM
Cc1cccc(C)c1NC(=O)Cc1cccs1 | . | . | ? | 40µM | . | ?
COc1ccc(-c2ccc(=O)n(CC(=O)NCc3ccco3)n2)cc1 | . | . | ? | 50µM | . | ?
CCN(CC(=O)Nc1ccccc1C(F)(F)F)C(=O)CCOc1ccccc1C | . | . | . | / | . | .
CC(C)(Oc1ccc(-c2ccco2)cc1)C(=O)O | / | / | / | 40µM | / | /
COc1cc2c(=O)n(Cc3ccccc3Cl)c(=O)n(CC(=O)Nc3ccc(C)c(C)c3)c2cc1OC | . | . | . | . | . | .
CCOc1c2c(c(-c3ccc4c(c3)OCO4)c3cc(OC)c(OC)cc13)C(=O)OC2 | . | . | . | / | / | /
Nc1cc(C(=O)O)ccc1N1CCCCC1 | . | 79.4µM | ? | ? | . | 10µM
C#Cc1ccc([C@@H]2C=C(C(=O)NCc3ccccc3)O[C@H](OCC)[C@H]2CCCO)cc1 | . | . | . | . | . | .
SMILES | FEN1 inhibitor | Pol kappa inh | POLI inh | POLB inh | PGK inhibitor | POLH inh
CN(CCCS(=O)(=O)[O-])c1ccc(/C=C/c2ccc3ccccc3[n+]2C)cc1 | . | . | ? | . | / | .
CCOc1cc(/C=C2\C(=O)N(c3ccc(C(N)=O)cc3)N=C2C)ccc1OC(=O)c1cccs1 | . | . | ? | . | . | 50.1µM
Cc1ccc(Cl)cc1Nc1nc2ccccc2c2nncn12 | . | . | . | ? | . | .
O=C(NCCCN1CCN(c2ccc(F)cc2)CC1)c1cnn(-c2ccc(F)cc2)c1-n1cccc1 | . | . | . | . | . | .
c1cn(-c2cc(-c3ccc4c(c3)OCO4)ncn2)cn1 | / | 25µM | / | / | / | /
COc1ccc(Nc2nc(-c3cc4cccc(OC)c4oc3=O)cs2)cc1 | . | . | . | . | . | .
CN(C)CCCSc1ccccc1NC(=O)/C=C\c1ccccc1 | / | .[19.4 µM] | / | / | / | /
CCCC[n+]1c(/C=C/c2c(OC)cc(OC)cc2OC)ccc2ccccc21 | 20µM | . | ? | / | / | /
COc1cc2c(cc1OC)CN(C(=O)Cn1ccccc1=O)CC2 | . | . | ? | 79µM | . | 35µM

Compound activity from PubChem BioAssay.
